PubChem BioAssay AID1159607 (Small Molecule Screening Facility, UW Madison, 2016)
The campaign covered roughly 70,000 compounds. About 400 (0.57%) were called active. Cut-off read from the data, not from the text of the source: active = FP signal below about 40; inactive = the rest. Shown is part of a subset that was picked to be rich in actives.

tested on: RMI core complex (RMI1/RMI2) binding to FANCM MM2 peptide, human; assay: disruptors of RMI1/RMI2 association with MM2 peptide – biochemical, fluorescence polarization, human, primary screen (AID 1159607); conditions: RMI core complex with F-MM2 peptide, at 33 µM, stronger effect = lower value

FP signal (polarization), inactive:
O=C(Nc1ccc([N+](=O)[O-])cc1)Nc1nc(-c2nc3ccccc3s2)cs1 65
Clc1ccc(C=Nc2cccnc2)c(Cl)c1 63
CSc1nc2ccc(NC(=O)c3ccc(Oc4ccc(C(=O)Nc5ccc6nc(SC)sc6c5)cc4)cc3)cc2s1 63
CC(=O)c1cccc(NC(=O)CSc2cc(C)c3ccccc3n2)c1 77
SCCc1nc2ccccc2[nH]1 63
O=C(NCc1cccs1)C(=O)N1CCN(c2cccc(Cl)c2)CC1 53
COCC(=O)Nc1ccc2c(c1)C(=O)N(C)c1cc(C)ccc1O2 69
CCc1ccccc1NC(=O)c1csc(Nc2ccc(S(C)(=O)=O)cc2)n1 77
O=C(Nc1cc(F)ccc1F)N1CCN(c2ccc(-c3ccc4c(c3)OCO4)nn2)CC1 123
O=C(C1=C(O)C(=O)N(CCCN2CCOCC2)C1c1ccco1)c1cccs1 (stereo unspecified) 57
COc1ccccc1CCNC(=O)C(=O)NC1CCCCCC1 51
Nc1c(C(=O)c2ccc(Cl)cc2)sc2nc(-c3cccs3)cc(C(F)(F)F)c12 19
COc1ccc(N)cc1N1CCCCC1=O 62
CCCc1cc(=O)n(CC(=O)Nc2ccccc2F)cn1 65
Cn1nc(-c2ccc3ccccc3c2)c(=O)n(C)c1=S 50
O=C(Nc1ccc(Br)cc1)Nc1c[nH]c2ccccc12 56
O=C(Cn1cnc(-c2ccc(F)cc2)cc1=O)N1CCN(c2cccc(Cl)c2)CC1 70
CCOc1ccc(-c2noc(-c3cc(-c4cc(C)ccc4C)n[nH]3)n2)cc1OC 95
CCN1C(=O)Cc2cc(NC(=O)c3ccc(F)c(F)c3)ccc21 68
CCn1cc(C(=O)N2CCN(Cc3cc(C)ccc3C)CC2)c2nn(-c3ccccc3)c(=O)c-2c1 64
CCc1cc(C(=O)c2ccc(OC)cc2)c(NC(=O)CN2CCN(C)CC2)s1 69
CC(C)Oc1ccc(C(=O)NCC(c2ccsc2)N2CCCCCC2)cc1 (stereo unspecified) 75
CCn1nc(C(=O)Nc2cc(C)nn2-c2nc3ccc(OC)cc3s2)cc1C 71
O=C(CSc1nnc(NC(=O)c2c(F)cccc2Cl)s1)Nc1ccc(Br)cc1 61
CN1C(=O)C(C)(C)COc2ccc(NC(=O)c3ccc(Br)cc3)cc21 68
COc1ccc(CCNC(=O)c2cccc(NS(=O)(=O)c3cccc(F)c3)c2)cc1OC 72
O=C(CSc1nnc(NC(=O)c2ccc(Br)o2)s1)Nc1cc(C(F)(F)F)ccc1Cl 64
O=C(N/N=C\c1ccncc1)N/N=C\c1ccncc1 54

FP signal (polarization), active:
COc1ccc(C(=O)Nc2nc(-c3ccccc3)c(C)s2)cc1 33
Cc1ccc2c(c1)nnc1nnc(SCC(=O)O)n12 2
COC(=O)c1c(N2C(=O)C3ON(c4ccc(Cl)cc4)C(c4ccco4)C3C2=O)sc(C)c1C (stereo unspecified) 25
